From PubChem BioAssay (NCATS) come the findings set out here.

Assay [1] is described as follows: qHTS for Inhibitors of Plasmodium falciparum (CP250) proliferation (AID 504320).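 Further: plate controls were DMSO vehicle for no effect and 0.29 µM artemisinin control for full effect.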 Put shortly: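 Erythrocytes infected with P. falciparum line (0.3% parasitemia, 2.5% hematocrit final) incubated with compounds 72 h at 37 °C, 5% CO2; SYBR Green lysis buffer added, fluorescence read next day. Normalized to 0.29 uM artemisinin and DMSO.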
Assay [2] has as its target Ubiquitin carboxyl-terminal hydrolase 1 (Homo sapiens) (UniProt O94782). The experiment in a line: Inhibitors of USP1/UAF1: Pilot qHTS (AID 504865). Further: nearly all actives have a fitted effect of over 35% in size. Further: potency means the concentration at half of the fitted maximal effect. Put shortly:
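Kinetic fluorescence assay: 1nM USP1/UAF1, 15 min compound preincubation, then 150nM Ub-Rho; 480/540 nm.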

In assay [3] the target is Luciferin 4-monooxygenase (Photinus pyralis) (UniProt P08659). The experiment in a line: Biochemical firefly luciferase enzyme assay for NPC (AID 624030). Further: nearly all actives have a fitted effect of over 70% in size. Further: potency means the concentration at half of the fitted maximal effect. A digest of the protocol:
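Purified P. pyralis luciferase at 10 nM in 50 mM Tris Acetate (final), luminescence read within 5 minutes of enzyme addition to compounds. Activity normalised to PTC124 versus DMSO; concentration-response curves classed by r2, magnitude and activity.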

A short description of assay [4]: qHTS profiling for inhibitors of Plasmodium falciparum proliferation (AID 504749).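 Further: 0% = DMSO vehicle and full inhibition = artemisinin control; nearly all actives have a fitted effect of over 60% in size.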 The following applies: P. falciparum in erythrocytes, SYBR Green DNA, 72 h, at 28.7 µM (top of the series). A digest of the protocol:
(§1)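 P. falciparum-infected erythrocytes (0.3% parasitemia, 2.5% hematocrit) incubated with compound 72 h at 37 C, 5% CO2. Parasite DNA detected by SYBR Green after lysis, overnight at room temperature; normalised to 0.29 uM artemisinin and DMSO.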

Assay [5] has as its system ATS189. The assay is described as above. The following applies: P. falciparum in erythrocytes, SYBR Green DNA, 72 h; series mostly up to 28.7 µM. A digest of the protocol:
as §1

Assay [6] deals with CP185. Described as above. The following applies: P. falciparum in erythrocytes, SYBR Green DNA, 72 h; series mostly up to 28.7 µM. A digest of the protocol:
as §1

Assay [7] deals with CP201. The assay is described as above. The following applies: P. falciparum in erythrocytes, SYBR Green DNA, 72 h; series mostly up to 28.7 µM. A digest of the protocol: as §1
For assay [8], the system named is CP238. Described as above. The following applies: P. falciparum in erythrocytes, SYBR Green DNA, 72 h; series mostly up to 28.7 µM. A digest of the protocol:
as §1

Assay [9] concerns CP252. Described as above. The following applies: P. falciparum in erythrocytes, SYBR Green DNA, 72 h; series mostly up to 28.7 µM. Put shortly: as §1
Assay [10] relates to CP265. The assay is described as above. The following applies: P. falciparum in erythrocytes, SYBR Green DNA, 72 h; series mostly up to 28.7 µM. Put shortly:
as §1

Assay [11] concerns CP286. Described as above. The following applies: P. falciparum in erythrocytes, SYBR Green DNA, 72 h; series mostly up to 28.7 µM. Put shortly:
as §1

The test system of assay [12] is CP305. Described as above. The following applies: P. falciparum in erythrocytes, SYBR Green DNA, 72 h; series mostly up to 28.7 µM. Put shortly:
as §1

Assay [13] relates to CP325. The assay is described as above. The settings on record: P. falciparum in erythrocytes, SYBR Green DNA, 72 h; series mostly up to 28.7 µM. Put shortly: as §1
Assay [14] has as its system FAB9. The description is as above. The settings on record: P. falciparum in erythrocytes, SYBR Green DNA, 72 h; series mostly up to 28.7 µM. Put shortly:
as §1

Assay [15] deals with PC15. Described as above. The following applies: P. falciparum in erythrocytes, SYBR Green DNA, 72 h; series mostly up to 28.7 µM. A digest of the protocol:
as §1

Assay [16] deals with PC49. The assay is described as above. The following applies: P. falciparum in erythrocytes, SYBR Green DNA, 72 h; series mostly up to 28.7 µM. A digest of the protocol: as §1
The target in assay [17] is Cytochrome P450 3A4 (Homo sapiens) (UniProt P08684). As to the kind of experiment: qHTS Assay for Inhibitors and Substrates of Cytochrome P450 3A4 (AID 884). Further: nearly all actives have a fitted effect of over 50% in size. Further: potency means the concentration at half of the fitted maximal effect. Put shortly: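 20 nM human CYP3A4 with 25 uM Luciferin-PPXE (at KM) in 200 mM KPO4, preincubated 10 min with compound; NADPH regeneration started a 60 min RT reaction. Luciferin detected by luminescence, normalized to 57 uM ketoconazole as full inhibition.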

Assay [18] shares this target. The experiment in a line: qHTS Assay for Activators of Cytochrome P450 3A4 (AID 885). Further: nearly all actives have a fitted effect of over 65% in size. Put shortly:
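20nM CYP3A4 + 25uM Luciferin-PPXE (=KM), 200mM KPO4; cpd 10 min RT; NADPH regen, 60 min RT; stop w/ detection buffer, 20 min; luminescence. Normalized to 57 uM ketoconazole.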

The target of assay [19] is DNA dC->dU-editing enzyme APOBEC-3G (Homo sapiens) (UniProt Q9HC16). The experiment in a line: qHTS for inhibitors of Vif-A3G interactions: Validation (AID 588379). Further: 0% is about no effect. A digest of the protocol:
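HeLa cells stably expressing Vif and A3G-eYFP, 700 cells/well, incubated overnight at 37 deg C, then exposed to compound overnight at 37 deg C. Inhibition of Vif-mediated degradation read as increased yellow fluorescence (Ex 488/Em 500-530) by laser-scanning cytometry.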

A number with no mark means an inactive call. Inconclusive results are not listed. Active and inactive are the calls of the source. The call rests on the fitted dose curve; in most records, active means well fitted curve in the direction sought with a large enough effect; inconclusive means small, poorly fitted or top-dose-only effect, or another doubt; inactive means no such curve, though single readings can be large; an effect the other way counts as inactive or inconclusive. Numbered stars: 1 amine (or outer) side, 2 acyl side, 3 side chain; on linkers, the order of the positions; unused ones are H or OH. Bridge positions count the residues as written; N and C are the ends. Square brackets hold non-standard residues; d marks the D form. Peptide text beside a SMILES is read from it. * marks the point of attachment. ξ: configuration not given here. ΔAla(Z-3-ureido) = NC(=O)N/C=C(\N)C(=O)O; X2 = NC1=NC(O)CC(C(N[*:1])C(=O)[*:2])N1; X1 = NC1=NCCC(C(N[*:1])C(=O)[*:2])N1; ξβ3hOrn = NCCCC(N)CC(=O)*; Dap = NC[CH](N)C(=O)O

DNA dC->dU-editing enzyme APOBEC-3G (Homo sapiens), sequence (Q9HC16 whole entry, looked up): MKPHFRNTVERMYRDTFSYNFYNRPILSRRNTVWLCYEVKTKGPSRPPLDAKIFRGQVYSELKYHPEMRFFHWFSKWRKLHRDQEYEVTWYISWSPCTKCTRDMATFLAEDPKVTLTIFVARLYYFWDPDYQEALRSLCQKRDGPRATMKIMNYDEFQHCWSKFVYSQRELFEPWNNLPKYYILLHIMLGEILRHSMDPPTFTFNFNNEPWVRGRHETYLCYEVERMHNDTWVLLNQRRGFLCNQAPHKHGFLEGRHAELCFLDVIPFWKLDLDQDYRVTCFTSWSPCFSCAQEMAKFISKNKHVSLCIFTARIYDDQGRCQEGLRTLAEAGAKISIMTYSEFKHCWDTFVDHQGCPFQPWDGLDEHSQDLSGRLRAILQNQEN
Luciferin 4-monooxygenase (Photinus pyralis), sequence (P08659 whole entry, looked up): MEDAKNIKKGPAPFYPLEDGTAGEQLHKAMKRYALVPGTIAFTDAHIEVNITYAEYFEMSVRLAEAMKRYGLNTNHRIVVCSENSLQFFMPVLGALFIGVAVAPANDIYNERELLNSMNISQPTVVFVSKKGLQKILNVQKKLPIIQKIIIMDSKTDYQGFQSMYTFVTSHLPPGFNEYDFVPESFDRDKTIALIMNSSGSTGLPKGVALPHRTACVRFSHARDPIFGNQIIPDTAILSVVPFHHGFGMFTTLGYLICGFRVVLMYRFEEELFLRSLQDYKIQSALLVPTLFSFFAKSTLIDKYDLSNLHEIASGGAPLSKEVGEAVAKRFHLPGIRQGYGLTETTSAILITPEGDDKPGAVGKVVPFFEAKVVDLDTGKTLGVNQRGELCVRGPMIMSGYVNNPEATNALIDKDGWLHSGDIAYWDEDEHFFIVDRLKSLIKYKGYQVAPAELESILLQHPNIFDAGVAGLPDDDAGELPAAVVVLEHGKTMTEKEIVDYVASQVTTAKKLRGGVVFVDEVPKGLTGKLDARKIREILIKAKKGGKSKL
Ubiquitin carboxyl-terminal hydrolase 1 (Homo sapiens), sequence (O94782 whole entry, looked up): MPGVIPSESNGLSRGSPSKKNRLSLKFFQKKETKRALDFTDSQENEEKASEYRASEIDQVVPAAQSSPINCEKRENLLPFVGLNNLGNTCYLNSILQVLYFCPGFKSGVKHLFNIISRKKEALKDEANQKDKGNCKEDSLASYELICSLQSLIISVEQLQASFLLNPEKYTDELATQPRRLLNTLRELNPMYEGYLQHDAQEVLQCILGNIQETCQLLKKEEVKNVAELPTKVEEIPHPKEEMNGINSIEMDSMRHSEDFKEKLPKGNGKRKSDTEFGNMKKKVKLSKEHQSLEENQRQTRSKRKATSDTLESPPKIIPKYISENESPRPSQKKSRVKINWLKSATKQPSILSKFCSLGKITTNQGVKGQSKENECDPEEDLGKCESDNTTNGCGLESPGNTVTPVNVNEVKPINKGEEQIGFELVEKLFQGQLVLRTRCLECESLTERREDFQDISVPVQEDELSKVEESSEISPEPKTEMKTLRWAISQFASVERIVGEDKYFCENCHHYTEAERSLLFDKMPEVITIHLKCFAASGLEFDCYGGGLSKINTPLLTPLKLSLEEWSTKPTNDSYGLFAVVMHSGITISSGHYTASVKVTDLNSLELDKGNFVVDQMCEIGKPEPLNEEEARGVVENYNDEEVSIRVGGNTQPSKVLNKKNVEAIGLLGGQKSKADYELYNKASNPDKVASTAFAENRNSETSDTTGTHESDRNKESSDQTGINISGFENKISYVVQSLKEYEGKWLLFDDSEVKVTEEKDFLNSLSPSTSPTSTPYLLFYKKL
Cytochrome P450 3A4 (Homo sapiens), sequence (P08684 whole entry, looked up): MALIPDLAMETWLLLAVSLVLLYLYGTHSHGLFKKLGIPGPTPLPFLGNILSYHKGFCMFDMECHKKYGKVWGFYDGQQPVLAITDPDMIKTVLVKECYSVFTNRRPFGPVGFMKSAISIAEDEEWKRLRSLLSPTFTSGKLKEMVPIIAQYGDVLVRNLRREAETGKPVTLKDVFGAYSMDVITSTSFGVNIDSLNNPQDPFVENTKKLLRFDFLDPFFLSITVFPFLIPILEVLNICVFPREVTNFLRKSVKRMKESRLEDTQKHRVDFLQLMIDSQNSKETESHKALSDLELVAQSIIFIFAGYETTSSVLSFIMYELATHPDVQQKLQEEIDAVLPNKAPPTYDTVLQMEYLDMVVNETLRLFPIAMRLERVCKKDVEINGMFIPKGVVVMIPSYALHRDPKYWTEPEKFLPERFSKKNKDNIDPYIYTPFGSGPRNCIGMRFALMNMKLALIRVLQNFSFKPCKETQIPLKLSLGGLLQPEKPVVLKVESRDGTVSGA

With `COc1ccc(-c2nc(-c3ccccc3)c(Nc3c(C)cccc3C)o2)cc1`, the Potency result in [1] is “inactive”.

As for `CC(=O)OCC(=O)[C@@]1(O)CCC2C3CCC4=CC(=O)CC[C@]4(C)C3=CC[C@@]21C` (stereo not given in full), the Potency entry in [2], in assay [3], in [5], in [6], in assay [7] and in [8] was “inactive” in each case. For the same molecule, the Potency entry in [9], in assay [10], in assay [11], in assay [12], in assay [13] and in [14] was “inactive” in each case. Besides, the Potency entry in assay [15] and in [16] was “inactive” throughout. The values for the activity, negative = inhibition in assay [4] (parasite line A) and in assay [4] (parasite line B) were 11% and 2.99%, respectively.

With `CC(C)(C)N1C(=O)[C@@H]2[C@H]3[C@H](O)[C@H](O)CC(=NOCc4ccccc4)[C@H]3CC[C@H]2C1=O`, in [1], the Potency entry was “inactive”.

For `COc1cc2c(C)c3c4c(cc(OC)c(OC)c4c2cc1OC)CCN3C`, the Potency was 15.8 µM (active) in assay [17] and 25.1 µM (active) in [2]. For the same molecule, the Potency entry in assay [18] and in assay [19] was “inactive” throughout.

Turning to `O=C1/C(=C\c2cccs2)CCC/C1=C/c1cccs1`, in [3], the Potency is 5.73 µM (active). The activity, negative = inhibition in assay [4] (parasite line A) was 0.948%; in assay [4] (parasite line B), 10.7%. In addition, the Potency result in assay [5], in assay [6], in assay [7], in assay [8], in assay [9] and in [10] was “inactive” each time. Further, the Potency entry in assay [11], in [12], in assay [13], in [14], in assay [15] and in assay [16] was “inactive” each time.

For `CC1(C)C(/C=C/C=C/C=C/C=C2\N(CCCCS(=O)(=O)O)c3ccc4ccccc4c3C2(C)C)=[N+](CCCCS(=O)(=O)[O-])c2ccc3ccccc3c21`, the Potency is 31.6 µM (active) in assay [2] and 28.7 µM (active) in [3]. Further, the values for the activity, negative = inhibition in [4] (parasite line A) and in assay [4] (parasite line B) were 2.34% and 4.13%, respectively. The Potency entry in [5], in assay [6], in assay [7], in assay [8], in assay [9] and in assay [10] was “inactive” each time. The Potency entry in assay [11], in assay [12], in assay [13], in assay [14], in [15] and in [16] was “inactive” throughout.

Turning to `O=C(/C=C/c1ccc(O)cc1)c1c(O)cc(O)cc1O`, the Potency in [17] was 7.94 µM (active). Also, the Potency result in assay [18], in assay [2] and in [19] was “inactive” throughout.

Turning to `Cn1cc(O)nc1NC(=O)Nc1cccc(Cl)c1`, the Potency result in assay [2], in [3], in [5], in [6], in [7] and in assay [8] was “inactive” in each case. Besides, the Potency entry in assay [9], in [10], in assay [11], in assay [12], in assay [13] and in [14] was “inactive” in each case. The Potency result in assay [15] and in assay [16] was “inactive” throughout. The activity, negative = inhibition in assay [4] (parasite line A) is -22.2%; in assay [4] (parasite line B) it was -22.3%.

Turning to `C[C@H]1[C@H]2CC[C@H]3C4CC=C5C[C@@H](N(C)C)CC[C@]5(C)C4CC[C@]23CN1C` (stereo not given in full), the Potency result in assay [17], in [2] and in [19] was “inactive” each time.

Take `CC(C)C(NC(=O)C(CC(=O)O)NC(=O)C(CCCCN)NC(=O)C(N)CCCN=C(N)N)C(=O)NC(Cc1ccc(O)cc1)C(=O)O` (stereo not given) (H-RKDVY-OH; configuration not given here): the Potency entry in [2], in assay [3], in assay [5], in assay [6], in assay [7] and in assay [8] was “inactive” each time. Moreover, the Potency result in assay [9], in assay [10], in assay [11], in assay [12], in [13] and in [14] was “inactive” throughout. Moreover, the Potency result in assay [15] and in [16] was “inactive” in each case. The values for the activity, negative = inhibition in [4] (parasite line A) and in [4] (parasite line B) were 0.811% and 3.22%, respectively.

On to `NCCCC(N)CC(=O)NCC1NC(=O)C(CO)NC(=O)C(N)CNC(=O)C(C2CCN=C(N)N2)NC(=O)/C(=C/NC(N)=O)NC1=O` (stereo not drawn) (H-[Dap]S[Dap](ξβ3hOrn)[ΔAla(Z-3-ureido)][X1]; lactam 1-C; configuration not given here), for which the Potency result in [2], in assay [3], in assay [5], in [6], in assay [7] and in assay [8] was “inactive” each time. Besides, the Potency result in assay [9], in assay [10], in assay [11], in [12], in assay [13] and in [14] was “inactive” throughout. Besides, the Potency entry in assay [15] and in [16] was “inactive” each time. The activity, negative = inhibition in assay [4] (parasite line A) is 10.1%; in assay [4] (parasite line B) it was 0.112%.

As for `CC(C)CC(NC(=O)C(COC(C)(C)C)NC(=O)C(Cc1ccc(O)cc1)NC(=O)C(CO)NC(=O)C(Cc1c[nH]c2ccccc12)NC(=O)C(Cc1cnc[nH]1)NC(=O)C1CCC(=O)N1)C(=O)NC(CCCN=C(N)N)C(=O)N1CCCC1C(=O)NNC(N)=O` (stereo not given), the Potency entry in assay [2], in [3], in assay [5], in assay [6], in assay [7] and in assay [8] was “inactive” in each case. Besides, the Potency result in assay [9], in [10], in assay [11], in assay [12], in assay [13] and in [14] was “inactive” throughout. For the same molecule, the Potency entry in [15] and in assay [16] was “inactive” in each case. Also, the activity, negative = inhibition is 11.9% in assay [4] (parasite line A) and 5.86% in assay [4] (parasite line B).

With `NCCCC(N)CC(=O)NC1CNC(=O)C(C2CC(O)N=C(N)N2)NC(=O)/C(=C/NC(N)=O)NC(=O)C(CO)NC(=O)C(CO)NC1=O` (stereo not drawn) (ξβ3hOrn-[Dap]SS[ΔAla(Z-3-ureido)][X2]; lactam 1-C; configuration not given here), the Potency entry in [2], in [3], in [5], in assay [6], in assay [7] and in [8] was “inactive” in each case. Further, the Potency entry in assay [9], in assay [10], in [11], in assay [12], in assay [13] and in [14] was “inactive” in each case. Also, the Potency entry in assay [15] and in [16] was “inactive” throughout. The activity, negative = inhibition in assay [4] (parasite line A) is 5.91%; in assay [4] (parasite line B), 6.39%.

On to `C[C@H](C(=O)O)c1cccc(C(=O)c2ccccc2)c1`, for which the Potency result in [2] and in assay [19] was “inactive” each time.

In the case of `O=C(/C=C/c1ccccc1)c1cccs1`, the Potency result in [17], in assay [2] and in assay [19] was “inactive” each time.
